Screening data: PubChem, National Center for Advancing Translational Sciences (NCATS)
FEN1 inh: human FEN1 inhibition; actives 0.35% (n = 390,000); Recombinant FEN1 flap cleavage, fluorescence, 15 min; P39748; Potency, µM (series often up to 114 µM), for inactives: at the top dose activity change, negative = inhibition, usual class: inhibitors; AID 588795; also: % is scaled to controls: 0 for no effect and ±100 for the full control effect; nearly all actives have a fitted effect of over 65% in size
Target sequence (P39748 whole entry, looked up): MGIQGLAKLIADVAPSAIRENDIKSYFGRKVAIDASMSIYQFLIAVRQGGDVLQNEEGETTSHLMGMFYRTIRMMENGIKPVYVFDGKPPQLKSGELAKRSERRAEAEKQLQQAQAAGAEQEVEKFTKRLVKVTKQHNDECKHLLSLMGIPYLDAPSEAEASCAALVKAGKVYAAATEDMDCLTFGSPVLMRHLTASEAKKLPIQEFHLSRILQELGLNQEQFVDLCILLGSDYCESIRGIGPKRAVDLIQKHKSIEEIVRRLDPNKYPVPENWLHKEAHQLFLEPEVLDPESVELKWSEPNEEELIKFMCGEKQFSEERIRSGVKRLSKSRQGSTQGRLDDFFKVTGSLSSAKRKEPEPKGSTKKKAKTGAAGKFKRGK
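FEN1 at 10 nM preincubated with compounds 15 min at room temperature, then flap DNA substrate added at 50 nM final. Signal read at 0 and 15 min; concentration-response fitted with four-parameter Hill equation.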
Pol eta inh: blocks human DNA polymerase eta activity; Potency, µM (top dose mostly 114 µM), for inactives: at the highest dose activity change, negative = inhibition, usual class: inhibitors; actives 1.2% (n = 390,000); recombinant Pol eta, fluorescent DNA replication assay; Q9Y253; also: % is scaled to controls: 0 for no effect and ±100 for the full control effect
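Fluorescent replication assay: 50 nM final substrate added after a 15 min room-temperature compound preincubation with 10 nM enzyme. Signal taken at 0 min and again at 10 min.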
Pol kappa inh: inhibitors of human DNA polymerase kappa | Potency, µM (series often up to 107 µM), without a hit: at the top dose activity, negative = inhibition, most hits filed as inhibitors | Q9UBT6 | AID 588579 | actives 0.53% (n = 400,000) | purified Pol kappa, fluorescent DNA synthesis assay, 10 min; also: % is scaled to controls: 0 for no effect and ±100 for the full control effect
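Enzyme at 10 nM met test compounds for 15 min at room temperature. Substrate addition (50 nM final) began the reaction, which was monitored by fluorescence at 0 and 10 min.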
WRN inhibitor: WRN helicase (human) inhibition; actives 0.46% (n = 360,000); Potency, µM (titrated, usually from 114 µM), without a hit: at the highest dose activity change, negative = inhibition, hits mostly inhibitors; AID 651768; WRN helicase unwinding, fluorescent forked duplex, kinetic; Q14191; also: % is scaled to controls: 0 for no effect and ±100 for the full control effect; nearly all actives have a fitted effect of over 55% in size
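Screening of the MLSMR collection measured strand separation of a quenched forked DNA duplex (100 nM) by 20 nM WRN with 2 mM ATP, all final. Compounds were preincubated with enzyme 15 min at room temperature.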
POLB inh: DNA polymerase beta (human) inhibition | actives 1.3% (n = 340,000) | P06746 | Potency, µM (titrated, usually from 114 µM), without a hit: at the highest dose activity change, negative = inhibition, usual class: inhibitors | Pol beta primer extension/strand displacement, fluorescence kinetic; also: % is scaled to controls: 0 for no effect and ±100 for the full control effect
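Enzyme-only controls used 10 nM Pol beta; buffer lacking enzyme served as negative control. Compound preincubated 15 min, then 50 nM substrate added; 0 and 10 min reads at room temperature.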
POLI inh: inhibitors of human DNA polymerase iota | Q9UNA4 | Pol iota fluorescent replication assay, 10 min | Potency, µM (titrated, usually from 115 µM), for inactives: at the top dose activity, negative = inhibition, most hits filed as inhibitors | actives 1% (n = 390,000) | AID 588590
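Pol iota at 10 nM preincubated 15 min with compounds at room temperature; reaction started with fluorescent substrate, 50 nM final. Fluorescence read kinetically at 0 and 10 min; buffer-only wells as negative control.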
The depositor's hits bear a star; ? = inconclusive; nt = not tested or not shown; [ ] = remark or other dose. An excerpt weighted towards active compounds, which were near 2.4% of everything screened. Calls follow the shape of the dose curve; as a rule, active = well fitted curve in the direction sought with a large enough effect; inconclusive = small, poorly fitted or top-dose-only effect, or another doubt; inactive = no such curve, though single readings can be large; an effect the other way counts as inactive or inconclusive. Potency is read from the fitted curve at half-maximal effect.

SMILES	FEN1 inh	Pol eta inh	Pol kappa inh	WRN inhibitor	POLB inh	POLI inh
Cc1c(NC(=O)C(C)OC(=O)c2c3c(nc4ccccc24)CCC3)c(=O)n(-c2ccccc2)n1C (stereo unspecified)	-2.9%	50.1µM*	-24.2%	?	?	31.6µM*
CC(=O)c1ccc(C2CC34CNS(=O)(=O)C3CC2O4)cc1 (stereo unspecified)	-23.7%	nt	-7.9%	nt	nt	-9.4%
C=C1C=C(C(F)F)n2ncc(C(=O)NCc3ccc(Cl)cc3Cl)c2N1	1.2%	nt	5.8%	nt	nt	16.8%
O=c1c(S(=O)(=O)c2ccc(Cl)cc2)cn(Cc2ccc(F)cc2)c2ccc(F)cc12	17.3%	-21.4%	?	nt	6.8%	79.4µM*
CSCC[C@H](NC(=O)[C@H](CCCN=C(N)N)NC(=O)[C@@H]1CCCN1C(=O)[C@H](Cc1ccccc1)NC(=O)[C@H](C)NC(=O)[C@H](CC(C)C)NC(=O)[C@H](Cc1ccc(O)cc1)NC(=O)[C@H](CC(N)=O)NC(=O)[C@@H](N)CCSC)C(N)=O	nt	nt	19.7%[60.1 µM]	nt	nt	nt
Clc1nc(Cl)nc(-c2cn(-c3ccccc3)c3ccccc23)n1	-1.6%	-9.0%	6.9%	-2.3%	20µM*	-25.2%
CN(C)c1nc(N/N=C/c2ccccc2O)nc(Nc2ccc(F)cc2)n1	-23.9%	79.4µM*	?	-29.6%	?	68.1%
COc1ccc(C2=NN(C(=O)CSc3nc4ncc(Cl)cc4[nH]3)C(c3ccco3)C2)cc1 (stereo unspecified)	-2.9%	-10.5%	89.1µM*	-27.8%	11.4%	44.7µM*
COc1ccc(-n2nnnc2SCC(=O)Nc2ccc3c(c2)OCCO3)cc1OC	-3.4%	?	-5.6%	-19.3%	-1.2%	50.1µM*
C=C1C=C(C(F)F)n2ncc(C(=O)N3CCCCC3)c2N1	11.7%	nt	-23.5%	nt	nt	-4.2%
N#Cc1ccccc1-c1cncnc1NCc1cccnc1	nt	nt	-1.1%[60.1 µM]	nt	nt	nt
COc1cc(/C=C2/C(=N)N3C(=NC2=O)SN=C3S(C)(=O)=O)ccc1OS(=O)(=O)c1ccccc1	nt	nt	nt	nt	-53.4%	nt
COC(=O)C(CC(=O)c1ccc(Br)cc1)n1nc(C)cc1C (stereo unspecified)	9.6%	-17.3%	-2.0%	-6.3%	-3.4%	26.3%
C=CCn1c(=O)c(CCC(=O)Nc2ccc(N3CCOCC3)cc2)nc2cc(C(F)(F)F)ccc21	-2.7%	79.4µM*	?	-0.3%[11.6 µM]	5.8%	?
Cc1ccc(C)c(NS(=O)(=O)c2ccc3[nH]c(=O)oc3c2)c1	-6.3%	31.6µM*	?	-19.7%	31.6µM*	?
O=C(CCCCCCCCC(=O)N/N=C/c1ccco1)N/N=C/c1ccco1	0.0%	-12.0%	-26.3%	?	50.1µM*	?
CC(C)OC(=O)c1cn(Cc2c(F)cccc2F)c2sc(-c3ccc(NC(=O)C(C)C)cc3)c(CN(C)Cc3ccccc3)c2c1=O	nt	nt	-3.3%[60.1 µM]	nt	nt	nt
COc1ccccc1-c1nnc(C2CCN(S(=O)(=O)c3ccc(CC(C)C)cc3)CC2)o1	-11.1%	-17.1%	-4.4%	nt	0.9%	59.6%
CC(C)[C@H](NC(=O)OCc1ccccc1)C(=O)OCC(=O)NCc1ccco1	17.8%	50.1µM*	-24.8%	-28.2%	nt	15.8µM*
Cc1cccc(C(=O)OCC(=O)c2ccc(CC(=O)N3CCOCC3)s2)c1C	-4.9%	10µM*	79.4µM*	?	nt	-95.7%
CCN(CC)C(=O)c1cccc(NC(=O)CCc2nc3sc4c(c3c(=O)[nH]2)CCCC4)c1	4.4%	-7.2%	-8.1%	?	nt	?
O=C(O)c1cn(-c2ccc(F)cc2)c2cc(N3CCNCC3)c(F)cc2c1=O	44.7µM*	-6.4%	-11.1%	-17.6%	nt	?
